In PubChem BioAssay AID376 (PDSP, 2006):
In all, about 2,000 compounds went through this assay and about 250 (12%) were called active. The sample as a whole holds a higher share of actives than the screen did. Values without a mark were called inactive. Rule as the data show it: active = hERG blockade below about -20% or above about 20%; inactive = in between.

These molecules were tested against Voltage-gated inwardly rectifying potassium channel KCNH2 (Homo sapiens) (UniProt Q12809) (assay: KCNH2 potassium channel function modulators, cell-based (AID 376;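 also: 0% = buffer alone and 100% = reference blocker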)). Conditions: hERG-expressing cells, channel activity single-concentration screen; concentration not given here.
Chain of Voltage-gated inwardly rectifying potassium channel KCNH2 (Homo sapiens) (Q12809 whole entry, looked up): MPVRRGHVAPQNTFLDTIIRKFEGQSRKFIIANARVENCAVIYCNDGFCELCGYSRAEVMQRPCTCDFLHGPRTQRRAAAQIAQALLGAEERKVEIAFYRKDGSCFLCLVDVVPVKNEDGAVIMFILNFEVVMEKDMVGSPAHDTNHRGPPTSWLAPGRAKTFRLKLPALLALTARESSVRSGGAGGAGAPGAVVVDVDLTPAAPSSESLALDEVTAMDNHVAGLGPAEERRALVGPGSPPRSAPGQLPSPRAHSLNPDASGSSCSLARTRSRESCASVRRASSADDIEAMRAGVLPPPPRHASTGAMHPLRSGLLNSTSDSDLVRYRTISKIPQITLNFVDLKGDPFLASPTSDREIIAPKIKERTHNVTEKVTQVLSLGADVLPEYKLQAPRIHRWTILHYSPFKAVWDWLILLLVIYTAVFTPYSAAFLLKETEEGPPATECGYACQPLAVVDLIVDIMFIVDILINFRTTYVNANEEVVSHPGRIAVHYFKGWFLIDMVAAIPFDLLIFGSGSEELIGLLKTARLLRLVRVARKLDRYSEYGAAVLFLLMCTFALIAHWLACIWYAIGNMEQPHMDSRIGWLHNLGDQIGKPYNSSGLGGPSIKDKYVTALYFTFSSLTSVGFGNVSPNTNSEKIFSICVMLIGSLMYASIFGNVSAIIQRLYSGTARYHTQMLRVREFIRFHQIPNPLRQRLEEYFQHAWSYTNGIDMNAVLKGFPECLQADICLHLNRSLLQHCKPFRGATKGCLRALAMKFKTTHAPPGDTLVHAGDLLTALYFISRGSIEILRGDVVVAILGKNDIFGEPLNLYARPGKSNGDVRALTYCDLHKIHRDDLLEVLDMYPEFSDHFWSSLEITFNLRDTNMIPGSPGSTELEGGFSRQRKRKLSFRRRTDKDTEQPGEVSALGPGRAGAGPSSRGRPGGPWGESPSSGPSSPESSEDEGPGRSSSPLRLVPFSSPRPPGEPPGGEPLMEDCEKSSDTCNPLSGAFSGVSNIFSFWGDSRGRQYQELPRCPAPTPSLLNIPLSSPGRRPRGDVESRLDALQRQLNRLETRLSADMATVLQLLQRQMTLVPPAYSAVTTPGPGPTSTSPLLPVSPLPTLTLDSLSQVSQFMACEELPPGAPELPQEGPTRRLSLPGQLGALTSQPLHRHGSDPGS
Molecule O=C(c1nc2ccc([N+](=O)[O-])cc2[nH]c1=O)C(O)c1ccc2c(c1)OCO2 (centres undefined) has a hERG blockade of -14.1%. O=C1C=C(Nc2nc(C(=O)O)cc(=O)[nH]2)c2ccccc2C1=O was tested, and the hERG blockade was 2.16%. Molecule Nc1nc(SCc2ccccc2)c2ncn(Cc3ccccc3)c2n1 has a hERG blockade of -3.09%. In the case of N=C(N)SCc1nc(-c2ccc(Cl)cc2)no1, the hERG blockade is reported as -25.1% (active). In the case of O=C(O)C1C2CC3C(OC(=O)C31)C2Br (centres undefined), the hERG blockade is reported as 2.45%. O=C(O)C(=Cc1ccccc1)Cc1ccccc1 gave a hERG blockade of -1.14%. CC(=O)n1c(COS(C)(=O)=O)nc2ccccc21 showed a hERG blockade of 4.86%. CC(C)C12CCC3(CCC4C(C)(C(=O)O)CCCC4(C)C3C1)C(CN)C2 (centres undefined) was tested, and the hERG blockade was -4.91%. For CN(C)c1ncnc2c1ncn2CCn1cnc2c(N(C)C)ncnc21, the hERG blockade was -12.5%. In the case of COc1ccc(Cc2ccccc2C(=O)O)c2ccccc12, the hERG blockade is reported as -3.19%. In the case of CCC1=C(CC2NCCc3ccccc32)CC2c3cc(OC)c(OC)cc3CCN2C1 (centres undefined), the hERG blockade is reported as 47.5% (active). Work on O=C(O)C(=Cc1ccncc1)c1cccc2ccccc12 yielded a hERG blockade of 0.772%. Work on Cc1ccc(CCCC(=O)O)cc1C yielded a hERG blockade of 6.44%. O=C(O)CCc1nc(-c2ccccc2)c(-c2ccccc2)o1 was tested, and the hERG blockade was 1.96%. CN(CC(=O)O)Cc1c[nH]c2ccccc12 was tested, and the hERG blockade was -21% (active). O=C(O)CC(C(=O)O)C1c2ccccc2-c2ccccc21 (centres undefined) showed a hERG blockade of 14.3%. Molecule NC(=O)NOCC1NC(=O)NC1=O (centres undefined) has a hERG blockade of -12%. With CCCCSCc1nc2nc(Cl)c(Cl)nc2[nH]1 the hERG blockade was -33.6% (active). Work on NCCSS(=O)(=O)CCN yielded a hERG blockade of 3.89%. With Cc1cc(CN2CCCCC2)c(O)c(CN2CCCCC2)c1 the hERG blockade was 8.76%. For [O-][n+]1c(CN2CCCCC2)nc2cccc3c2c1-c1ccccc1-3, the hERG blockade was 41.6% (active). With Cc1cc(Cl)nc2ccc(Cc3ccc4nc(Cl)cc(C)c4c3)cc12 the hERG blockade was -16.7%. With N#Cc1c(NC(=O)C(F)(F)F)sc2c3c(=O)c4ccccc4c(=O)c=3oc3ccccc3c12 the hERG blockade was 59% (active). CN(C)CCn1c(CO)nc2c1c(=O)n(C)c(=O)n2C gave a hERG blockade of -1.57%. In the case of C[N+](C)(C)CCN(Cc1cccs1)c1ccccn1, the hERG blockade is reported as 39.5% (active). Cc1nc2ccccc2nc1-c1ccc(N=[N+]([O-])c2ccc(-c3nc4ccccc4nc3C)cc2)cc1 gave a hERG blockade of 1.15%. In the case of CC(CCC(=O)O)C1CCC2C3CCC4CC(O)CCC4(C)C3CC(O)C12C (centres undefined), the hERG blockade is reported as 2.74%. For ON(CCc1ccccn1)Cc1ccccc1, the hERG blockade was -7.89%. Molecule Nc1ccc2[nH]cc(CCC(=O)O)c2c1 has a hERG blockade of 1.56%. In the case of O=C1CSC2(CCN(CCCN3c4ccccc4Sc4ccc(Cl)cc43)CC2)N1, the hERG blockade is reported as 10.1%. O=C1c2ccccc2-c2ccc(N(Cc3ccc(Br)cc3)Cc3ccc(Br)cc3)cc21 showed a hERG blockade of 15.9%. With C[N+](C)(N)CCC[N+](C)(C)N the hERG blockade was -2.4%. O=S(=O)(c1ccc(Br)cc1)N1CCN(S(=O)(=O)c2ccc(Br)cc2)CC1 showed a hERG blockade of 11.5%. Molecule S=C1NC(c2ccccc2)NC(c2ccccc2)S1 (centres undefined) has a hERG blockade of 8.24%. O=C(O)C(Cc1ccccc1)N1C(=O)c2ccccc2C1=O (centres undefined) showed a hERG blockade of 13.1%. For Cc1nnc(S(=O)(=O)c2ccc(N=Nc3c(N)nc(N)nc3N)cc2)s1, the hERG blockade was -0.733%. With O=C(O)C(Cc1ccccc1)Cc1ccccc1 the hERG blockade was -4.1%. In the case of CC(C)Cn1cnc2c(SCc3ccc(Cl)cc3Cl)nc(N)nc21, the hERG blockade is reported as 20.1% (active). Cc1ccc(S(=O)(=O)NC(C(=O)O)C(C)C)cc1 (centres undefined) gave a hERG blockade of 0.497%. With c1ccc(SC(Sc2ccccc2)c2ccc3c(c2)OCO3)cc1 the hERG blockade was 15.6%. c1ccc(CN2COc3c(ccc4c5c(ccc34)CN(Cc3ccccc3)CO5)C2)cc1 was tested, and the hERG blockade was -6.83%. For O=C(O)CSc1ncccc1[N+](=O)[O-], the hERG blockade was -20.2% (active). Molecule CC(CCC(=O)O)C1CCC2C3CCC4CC(O)CCC4(C)C3CCC12C (centres undefined) has a hERG blockade of 5.62%. In the case of O=C1Nc2ccccc2C1=Nc1cccc2ncccc12, the hERG blockade is reported as -1.09%. In the case of Cc1cc(C)nc(SCCc2cccc[n+]2C)n1, the hERG blockade is reported as 71.5% (active). Nc1ccn(C2OC(CO)C3[O][Sn]([c]4ccccc4)([c]4ccccc4)[O]C32)c(=O)n1 (centres undefined) gave a hERG blockade of 9.47%. With Cc1ccc(N=Nc2ccc(N)cc2C)c(S(N)(=O)=O)c1 the hERG blockade was 23.9% (active). With COc1ccc(C(=O)CCN(C)C)c2ccccc12 the hERG blockade was 7.02%. For Ic1ccc2c(c1)N(c1ccccc1)c1cc(Nc3ccc4nc5ccc(I)cc5[n+](-c5ccccc5)c4c3)ccc1N2, the hERG blockade was 30.3% (active). O=S(=O)(O)n1ccnc1 (tested in a mixture with another compound) was tested, and the hERG blockade was -15.4%. O=C1C(=O)c2ccccc2C(O)=C1C(C1=C(O)c2ccccc2C(=O)C1=O)c1ccc(Cl)cc1 showed a hERG blockade of 17.5%. Molecule CCCC(Sc1nc(N)nc2nc[nH]c12)C(=O)O (centres undefined) has a hERG blockade of 2.81%. For O=C(O)CCCCn1ccc(=O)[nH]c1=O, the hERG blockade was -28% (active). In the case of NC(Cc1cccc([N+](=O)[O-])c1)C(=O)O (centres undefined), the hERG blockade is reported as 7.25%. With CN(Cc1cc(Br)cc(Br)c1O)Cc1c(O)ccc2ccccc12 the hERG blockade was 16%. For CC12CCC(=O)C=C1CCC1C2C(O)CC2(C)C1CCC2(O)C(=O)CO (centres undefined), the hERG blockade was 14.3%. In the case of C=CCSc1nc2ccccc2c(=O)n1Cc1ccco1, the hERG blockade is reported as 3.62%. CNc1ncnc(Sc2nc(N)nc3nc[nH]c23)c1[N+](=O)[O-] showed a hERG blockade of -10.6%. In the case of c1cc(-c2sc(-c3ccncc3)c(-c3ccncc3)c2-c2ccncc2)ccn1, the hERG blockade is reported as 22.4% (active). Molecule CC1=C(CCC(C)CO)OC2CC3C4CCC5CC(O)CCC5(C)C4CC(=O)C3(C)C12 (centres undefined) has a hERG blockade of -6.35%. Work on CCCC1c2c(ccc3ccccc23)Oc2ccc3ccccc3c21 yielded a hERG blockade of 16.8%. Work on NS(=O)(=O)c1ccc(N=Nc2nc3[nH]cnc(=S)c3[nH]2)cc1 yielded a hERG blockade of -16.4%. In the case of CN(C)CCCn1c2c3ccccc3ccc2c2oc(=O)c3ccccc3c21, the hERG blockade is reported as 122% (active). With Nc1ncnc2c1ncn2C1OC(C(=O)OCCO)C(O)C1O (centres undefined) the hERG blockade was 1.37%.
